Vif-A3F inh: Vif-A3F binding inhibition | actives 0.2% (n = 390,000) | AID 602313 | Potency, µM (series often up to 46.1 µM), for inactives: at the highest dose activity, negative = active | HeLa A3F-eYFP + Vif (tagged APOBEC3F with the HIV-1 protein that degrades it), YFP fluorescence increase; note: % of control where 0% means no effect; nearly all actives have a fitted effect of over 65% in size
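Fluorescence increase (Ex 488/Em 500-530) after overnight compound treatment at 37 deg C flags inhibition of Vif-driven A3F-eYFP loss in stable HeLa A3F-eYFP/Vif cells seeded overnight beforehand.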
PINK1 modulator: PINK1 expression modulation; PINK1 immunofluorescence, high-content cytometry, 24 h; Potency, µM (titrated, usually from 76.6 µM), without a hit: at the top dose activation (PINK1 increase), hits mostly activators; actives 0.2% (n = 410,000); AID 624263; active = well fitted activation curve with a large enough effect; inconclusive = small, poorly fitted or top-dose-only effect; cell line not stated here; note: % of control where 0% means no effect; nearly all actives have a fitted effect of over 65% in size
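PINK1 protein, normally rapidly degraded, was detected by immunofluorescence after 24 hour compound treatment of a stable cell line. Titration data (5 concentrations) came from laser-scanning cytometry, with CCCP-treated wells as controls.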
Epigenetic derep: regulators of epigenetic silencing causing reporter derepression in mouse cells; murine LDR cells, GFP reporter derepression, 30 h; Potency, µM (doses to about 53.9 µM), for the others: at the highest dose GFP activation, hits mostly activators; AID 1865; actives 0.2% (n = 280,000); note: % of control where 0% means no effect; nearly all actives have a fitted effect of over 60% in size
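In this reporter-derepression format, murine cells bearing a silenced integrated CMV-GFP locus incubate with test compound (30 h, 37 C), then are washed and imaged; fluorescent objects of 20–120 um count as induced cells.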
Vif-A3G inh: inhibitors of Vif-APOBEC3G interaction | actives 0.076% (n = 410,000) | Q9HC16 | AID 602310 | HeLa A3G-eYFP + Vif (tagged APOBEC3G with the HIV-1 protein that degrades it), YFP fluorescence, overnight | Potency, µM (top dose mostly 46.1 µM), inactives show at the top dose activity, negative = active, actives largely listed as inhibitors; note: % is set by controls: 0 for no effect and ±100 for the full control effect; nearly all actives have a fitted effect of over 60% in size
Target sequence (Q9HC16 whole entry, looked up): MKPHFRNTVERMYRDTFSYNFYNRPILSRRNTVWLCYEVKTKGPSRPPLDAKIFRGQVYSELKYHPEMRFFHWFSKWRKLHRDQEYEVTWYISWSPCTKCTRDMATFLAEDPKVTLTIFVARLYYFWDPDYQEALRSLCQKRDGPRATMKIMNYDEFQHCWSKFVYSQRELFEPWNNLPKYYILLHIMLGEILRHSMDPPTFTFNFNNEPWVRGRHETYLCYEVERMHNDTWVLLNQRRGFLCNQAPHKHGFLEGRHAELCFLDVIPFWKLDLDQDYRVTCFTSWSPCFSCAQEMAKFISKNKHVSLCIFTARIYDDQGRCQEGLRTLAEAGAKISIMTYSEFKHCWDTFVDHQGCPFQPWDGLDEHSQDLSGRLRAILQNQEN
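Read-out is eYFP fluorescence (Ex 488/Em 500-530) from Vif-expressing HeLa A3G-eYFP cells; more signal means A3G escaped Vif-mediated degradation. Cells plated overnight, compound pinned in, incubated overnight at 37 deg C.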
An asterisk follows results filed as active; ? = inconclusive; / = no result shown; [ ] = remark or other dose. The list is not random: actives were taken first. Their share in the collection is about 0.52%. Unless noted, calls come from the whole dose curve; as a rule, active = well fitted curve in the direction sought with a large enough effect; inconclusive = small, poorly fitted or top-dose-only effect, or another doubt; inactive = no such curve, though single readings can be large; an effect the other way counts as inactive or inconclusive. Potency is the fitted concentration of half-maximal effect.

SMILES	Vif-A3F inh	PINK1 modulator	Epigenetic derep	Vif-A3G inh
Fc1ccc(N2CCN(Cc3ccc4c(c3)CN(Cc3cccn3-c3ncccn3)CCO4)CC2)cc1	/	-0.3%	/	/
C/C(=N\Nc1nccnc1Cl)c1ccc(Cl)c(Cl)c1	25.1µM*	-0.3%	/	-0.1%
COc1ccc(NC(=S)Nc2ncccc2C)c(OC)c1	1.0%	/	-2.2%	11.2µM*
N=c1oc2c3c4c(cc2cc1C(=O)Nc1ccccc1)CCCN4CCC3	5.6%	11.2µM*	0.282µM*	8.1%
COc1cccc(CN2C(=O)NC(C)(C3CCN(Cc4cc(Cl)ccc4O)CC3)C2=O)c1OC (stereo not given)	/	-1.2%	/	/
NNC(=O)c1oc2nc(-c3ccccc3)cc(-c3ccccc3)c2c1N	?	1.0%	/	-7.5%
Cc1cc(C)n(CC(=O)N2CCC(n3c(C(C)C)nc4cccnc43)CC2)n1	/	-0.7%	/	/
Cc1cc(NC(=O)c2ccco2)cc(-c2nc3cc(Cl)ccc3o2)c1O	11.2µM*	10.6%	?	?
COc1cccc(/C(O)=C/c2nc3ccc(C(=O)NCCc4ccc(Cl)cc4)cc3[nH]c2=O)c1	5.01µM*	1.0%	7.94µM*	?
CC(C)(CNC(=O)c1cnn(-c2nccc(-c3ccccc3F)n2)c1C1CC1)N1CCOCC1	/	0.3%	/	/
N#Cc1cccc(NC(=O)CSc2ccccc2)c1	-11.3%	0.5%[38.3 µM]	-2.1%	0.6%
CCSc1ncc(Cl)c(C(=O)Nc2sc3c(c2C(=O)NCCCOC)CCCC3)n1	?	2.5%	3.55µM*	0.6%
O=C(Nc1ccc(Oc2ccc(NC(=O)Nc3ccccc3Cl)cc2)cc1)Nc1ccccc1Cl	11.2µM*	7.6%	1.1%	-2.3%
O=C(NCc1cccc(F)c1)c1cccc2c1C(=O)c1ccc(N3CCCC3)cc1S2(=O)=O	?	1.5%	/	?
CS(=O)(=O)c1ccc(-c2ccc3c(c2)CC(CNC(=O)C2(N4CCOCC4)CCCCC2)O3)cc1 (stereo not given)	/	-0.4%	/	/
O=[N+]([O-])c1ccc(N/N=C/C=C/c2ccco2)cc1	11.2µM*	26.1%	/	?
COc1ccc(-c2cccc3c2OC(CNC(=O)c2ccccc2-n2cccn2)C3)nn1 (stereo not given)	/	-0.7%	/	/
CC(NC1=CC(=O)c2cccnc2C1=O)C(O)c1ccccc1 (stereo not given)	?	-0.6%	/	10µM*
COc1ccc2nc(NS(=O)(=O)c3ccc(C)cc3)c(Nc3cc(Cl)ccc3OC)nc2c1	-896.1%	4.2%	25.1µM*	-27.9%
Cc1c(C(=O)N2CC3CCC2C3)sc2ncnc(NCc3ccco3)c12 (stereo not given)	/	0.0%	/	/
COc1ccc(C(=O)c2sc3nc(-c4ccccc4)ccc3c2N)cc1	3.55µM*	4.7%	?	?
COc1ccccc1C=NNC(=O)NN=Cc1ccccc1OC	1.7%	9.6%	/	-17.8%
COc1ccc(S(=O)(=O)Nc2nc3ccccc3nc2Nc2ccc3c(c2)OCO3)cc1	/	/	0.0%	/
CCN1CCS/C1=C\C=C\C1=[N+](CC)CCS1	-2.1%	14.1µM*	1.3%	13.8%
COc1cc2nc(N(C)C)c(CNCc3cccc4ccccc34)cc2c(OC)c1OC	/	-0.5%	/	/
SMILES	Vif-A3F inh	PINK1 modulator	Epigenetic derep	Vif-A3G inh
CCOC(=O)c1ccc(N=Nc2c(C)c(C#N)c(O)[nH]c2=O)cc1	10µM*	15.0%	6.3%	-10.8%
CC(=O)Nc1ccc(S(=O)(=O)Nc2nc3ccccc3nc2Nc2ccc3ccccc3c2)cc1	?	6.7%	1.0%	-13.7%
COc1ccccc1C1CN(Cc2cccc3nccnc23)Cc2ccccc2O1 (stereo not given)	/	-0.1%	/	/
O=C(NCc1ccco1)c1cccc2c1C(=O)c1ccc(N3CCC(Cc4ccccc4)CC3)cc1S2(=O)=O	10µM*	-1.1%	/	?
CC(Oc1ccccc1)C(=O)NCC1Cc2cc(F)cc(-c3ccccn3)c2O1 (stereo not given)	/	-0.2%	/	/
CCn1c(-c2cccnc2)nc2cc(NC(=O)COC)cc(C(=O)N3CC[C@@H]4CCCC[C@H]4C3)c21	/	3.2%	/	/
CN1/C(=C\C=N\O)C(C)(C)c2ccccc21	1.0%	-1.1%	1.6%	-11.1%
CCCCCCC[n+]1ccc(/C=C/c2c[nH]c3ccccc23)cc1	/	/	/	7.7%
CCn1c2ccccc2c2cc(NC(=O)c3ccc(=O)oc3)ccc21	11.2µM*	1.9%	0.8%	-22.2%
O=C(NCCN1CCOCC1)c1cnn(-c2nccc(-c3ccccc3F)n2)c1C1CC1	/	-0.4%	/	/
COc1cc(OC)c(OC)cc1CN1CCOc2ccc(CN3CCN(C(C)=O)CC3)cc2C1	/	-0.3%	/	/
Cc1c(C(=O)NCC2CCCN(C)C2)cnn1-c1ncc2c(n1)-c1ccccc1CCC2 (stereo not given)	/	0.7%	/	/
O=C/C(=C\Nc1ccccn1)c1nc2cc(Cl)ccc2o1	-1.9%	-1.2%	1.2%	-14.2%
CCOC(=O)c1c(-c2ccccc2)csc1NC(=O)/C(C#N)=C/c1ccc(O)c(OC)c1	?	15.2%	25.1µM*	6.2%
CCN1CCN(c2nc3ccccc3nc2C(C#N)S(=O)(=O)c2ccc(C)cc2)CC1 (stereo not given)	-17.0%	1.2%	0.0%	0.9%
COc1ccc(Br)cc1/C=N/NC(=O)c1cc(Br)ccc1O	/	/	0.0%	/
CN(C)c1ccc(/C=C/c2ccnc3c(Cl)ccc(Cl)c23)cc1	/	10.9%	/	3.55µM*
O=[N+]([O-])c1ccc(S(=O)(=O)Nc2nc3ccccc3nc2Nc2ccccc2)cc1	5.1%	35.5µM*	5.7%	-0.4%
O=C(Nc1ncc(S(=O)(=O)c2ccc([N+](=O)[O-])cc2)s1)c1ccc2ccccc2c1	-5.8%	14.1µM*	-0.3%	0.1%
COc1ccccc1CCNc1ncnc2sc(C(=O)N3CCCC3)c(C)c12	/	0.3%	/	/
Cc1cc(C(=O)NCC2CCC3(CCN(Cc4ccc(-c5ccccc5)cc4)CC3)O2)n(C)n1 (stereo not given)	/	0.5%	/	/
CCCSc1ncc(Cl)c(C(=O)Nc2sc3c(c2C(N)=O)CCCC3)n1	/	8.91µM*	?	7.08µM*
Cn1c(SCC2CCCO2)nnc1C1CCN(Cc2ccc(-c3cccc(Cl)c3)o2)CC1 (stereo not given)	/	-0.9%	/	/
Cc1ccc2nc(/C(C#N)=C/c3ccc(-c4ccccc4C(=O)O)o3)[nH]c2c1	11.2µM*	0.1%	/	?
CNC(=O)c1c(NC(=O)c2ccc(S(=O)(=O)N(C)c3ccccc3)cc2)sc2c1CCN(C(C)C)C2	7.08µM*	9.7%	/	?
O=C(NCc1cccc(F)c1)c1cccc2c1C(=O)c1ccc(N3CCC(Cc4ccccc4)CC3)cc1S2(=O)=O	31.6µM*	1.6%	/	11.2µM*
COc1ccc2c(/C=C/c3cc[n+](C)cc3)c[nH]c2c1	12.6µM*	?	/	?
CCOC(=O)c1sc(NC(=O)c2cc(-c3ccc(C)cc3)nc3ccccc23)c(C#N)c1C	-21.9%	?	-1.1%	-2.4%
